This assay addresses Follistatin-related protein 3 (Homo sapiens) (UniProt O95633). The experiment in a line: compounds binding follistatin-related protein 3 – biochemical, small-molecule microarray, 635 nm fluorescence, primary screen (AID 1105).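 Further: score merges emission near 667 nm and signal to noise per printed spot across three slides.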 Particulars: FSTL3 binding, higher = more signal.
Follistatin-related protein 3 (Homo sapiens), sequence (O95633 whole entry, looked up): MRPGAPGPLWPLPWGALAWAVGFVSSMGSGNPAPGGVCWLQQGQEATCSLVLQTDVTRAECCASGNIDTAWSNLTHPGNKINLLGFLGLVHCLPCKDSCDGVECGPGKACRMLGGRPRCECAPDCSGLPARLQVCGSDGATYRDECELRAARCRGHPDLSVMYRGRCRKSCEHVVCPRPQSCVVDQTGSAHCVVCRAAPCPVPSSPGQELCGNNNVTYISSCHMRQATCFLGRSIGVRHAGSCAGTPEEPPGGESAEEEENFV
Compound `Cc1ccccc1C(O)C1C=CC2C(=O)N(C)C(=O)C2N1Nc1ccccc1` (centres undefined) gave a composite z-score of 0.304.
As for `COc1cc(CO)ccc1OC(C)=O`, the composite z-score worked out at 0.516.
In the case of `CC(=CC1CCCCC1)[C@@H](NC(=O)c1ccc(C(F)(F)F)cc1)c1ccc(-c2ccccc2)cc1`, the composite z-score was determined as 0.138.
In the case of `COc1ccc([Si](C)(C)[C@H]2[C@H](CCn3cc([C@H](O)c4ccccc4)nn3)O[C@@]3(C(=O)N(Cc4cccc(N5CCC5=O)c4)c4ccccc43)[C@@H]2C)cc1` it was -0.108.
For `CCCC[C@H]1OB(O)C[C@H]2C1=C(C)C[C@H]1C(=O)N(Cc3ccccc3)C(=O)[C@H]12` the value was 1.25; for `CC(C)NC(=O)[C@@H]1c2ccccc2C(=O)N(Cc2ccccc2)[C@H]1c1ccc(CO)cc1`, -0.942.
On to `[N-]=[N+]=NCc1ccccc1C[C@]1(C(=O)NCC(O)CO)N=C(c2ccc(OCCCO)cc2)O[C@H]1c1ccccc1N=[N+]=[N-]` (some centres undefined), for which the composite z-score was -0.318.
Consider `C=CCC(OC(C)=O)[C@@H]1[C@@H](N(Cc2ccc(-c3ccccc3)cc2)C(=O)Cc2ccc(F)cc2)c2cc(OCCCO)ccc2N1C(=O)c1ccc2ccccc2n1` (some centres undefined), for which the composite z-score was -0.112.
For `CO[C@H]1O[C@H](CO)[C@@H](OC(=O)Nc2ccc(Oc3ccccc3)cc2)[C@H](OC(=O)Nc2ccccc2)[C@H]1OC(=O)Nc1ccccc1` the value was 1.2.
For `CC(C)C(O)C1C=CC2C(=O)N(c3ccccc3)C(=O)C2N1Nc1ccc(C#N)cc1` (centres undefined) the value was 1.22; for `CC(C)c1ccc(NN2C(C(O)c3c(F)cccc3Cl)C=CC3C(=O)N(c4ccccc4)C(=O)C32)cc1` (centres undefined), 0.766.
Regarding `O=C(NCc1ccccc1)[C@]1(CCS(=O)(=O)c2ccccc2)N=C(c2ccc(OCCCO)cc2)O[C@@H]1c1ccccc1`, the composite z-score was found to be 1.41.
In the case of `COc1ccc([Si](C)(C)[C@H]2[C@H](CCn3cc(CCO)nn3)O[C@@]3(C(=O)N(Cc4ccc(N5CCOC5=O)cc4)c4ccccc43)[C@@H]2C)cc1` it was 0.642; in that of `COCCOC(=O)N1C(=O)[C@@]2(c3cc(C#CC4=CCCCC4)ccc31)[C@H](C(=O)N1CCc3cc(OC)c(OC)cc3C1)[C@H]1C(=O)O[C@H](c3ccccc3)[C@H](c3ccccc3)N1[C@@H]2c1ccccc1OCCO`, 1.
In the case of `Cc1ccccc1C(O)C1C=CC2C(=O)N(C)C(=O)C2N1N1CCCCC1` (centres undefined) it was 0.621.
For `CCCCC(O)C1C=CC2C(=O)N(C3CCCCC3)C(=O)C2N1Nc1ccc(OC)cc1` (centres undefined) the value was 1.12; for `O=C(CCN1CCOCC1)c1cccc(O)c1`, 1.49.
For `C=C(COC)C(=O)CC[C@@H](OC(=O)c1cccnc1)c1ccc(CO)o1`, the composite z-score amounted to 0.916.
In the case of `O=C1c2ccccc2[C@@]2(Cc3ccccc3N(Cc3ccccc3)C2=O)[C@H](c2ccc(CO)cc2)N1C1CCCCC1` it was 0.41.
In the case of `Cc1ccc(S[C@]2(C(=O)NC3CC3)CC(=O)N(C3CCCCC3)[C@@H]2c2ccc(CO)cc2I)cc1` it was 1.18; in that of `CCOC(=O)C[C@H]1[C@H](OC(=O)c2ccccc2-c2ccccc2)[C@@H](NC(=O)c2ccc3ccccc3c2)c2cc(OCCCO)ccc2N1C(=O)c1ccc2ccccc2n1`, 0.521; in that of `C[C@H]1NC(=O)[C@H](Cc2ccccc2)NC(=O)[C@@]23C(=O)N[C@@H](Cc4ccccc4)C2[C@H](C)[C@@]2(C)O[C@H]2C3/C=C/C/C=C\CNC1=O` (some centres undefined), -0.0523.
In the case of `COC(=O)C(CC#Cc1ccc2c(c1)[C@]1(C(=O)N2)[C@H](C(=O)NC[C@H](O)c2ccccc2)[C@H]2C(=O)O[C@H](c3ccccc3)[C@H](c3ccccc3)N2[C@@H]1c1ccc(OCCO)cc1)C(=O)OC` it was 1.46; in that of `COC(=O)[C@]1(Cc2ccccc2N=[N+]=[N-])N=C(c2ccc(OCCCO)cc2)O[C@@H]1c1ccccc1N=[N+]=[N-]`, 0.488.
`COCCOC(=O)N1C(=O)[C@@]2(c3cc(C#CCCO)ccc31)[C@H](C(=O)NC[C@H](O)c1ccccc1)[C@H]1C(=O)O[C@H](c3ccccc3)[C@H](c3ccccc3)N1[C@@H]2c1ccc(O)cc1` had a composite z-score of 0.599.
`C=CCC(OC(C)=O)[C@@H]1[C@@H](N(Cc2cccc3ccccc23)C(=O)c2cccc3ccccc23)c2cc(OCCCO)ccc2N1C(=O)c1ccc2ccccc2n1` (some centres undefined) displayed a composite z-score of 0.256.
For `O=C1C2C=CC(C(O)c3ccc(B(O)O)cc3)N(Nc3ccccc3)C2C(=O)N1c1ccccc1` (centres undefined) the value was -0.593.
For `C=C[C@H](COC(C)=O)N(Cc1ccc(OC(C)=O)c(OC)c1)S(=O)(=O)c1ccc(Br)cc1` the value was 0.579; for `CC(C)Cc1ccc(CN2CC[C@@H](NS(=O)(=O)c3ccccc3)C2)cc1`, 0.0789.

Source of the values: PubChem BioAssay.
